Measurements reported in publication PMC5540273 (PLoS ONE, 2017).

Columns and labels:
Conditions in all cases: concentration: 1 μM,replicates: in singlicate; n = 1
[1] = test system: LCK
[2] = test system: LIMK1
[3] = test system: LIMK2
[4] = test system: T1, LKB1
T1 construct: gene STK11

[5] = test system: T2, LOK
T2 construct: gene STK10

[6] = test system: LRRK2
[7] = test system: LTK
[8] = test system: LYN
[9] = test system: T3, LZK
T3 construct: gene MAP3K13

[10] = test system: MAK
[11] = test system: MAP3K15
[12] = test system: MAP3K1
[13] = test system: MAP3K2
[14] = test system: MAP3K3
[15] = test system: MAP3K4
[16] = test system: MAP4K2
[17] = test system: MAP4K3
[18] = test system: MAP4K4
[19] = test system: MAP4K5
[20] = test system: MAPKAPK2
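Also: KINOMEscan kinase panel screen.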

SMILES | %Inh [1] [%] | %Inh [2] [%] | %Inh [3] [%] | %Inh [4] [%] | %Inh [5] [%] | %Inh [6] [%] | %Inh [7] [%] | %Inh [8] [%] | %Inh [9] [%] | %Inh [10] [%] | %Inh [11] [%] | %Inh [12] [%] | %Inh [13] [%] | %Inh [14] [%] | %Inh [15] [%] | %Inh [16] [%] | %Inh [17] [%] | %Inh [18] [%] | %Inh [19] [%] | %Inh [20] [%]
CCn1c(-c2nonc2N)nc2cncc(Br)c21 [SB-738004] | 0 | 0 | 5 | 19 | 9 | 45 | 0 | 13 | 41 | 28 | 18 | 10 | 0 | 0 | 3 | 40 | 0 | 3 | 0 | 10
CN(c1cccc(CNc2nc(Nc3ccc4c(c3)CC(=O)N4)ncc2C(F)(F)F)c1)S(C)(=O)=O | 42 | 0 | 0 | 5 | 0 | 18 | 60 | 18 | 0 | 0 | 0 | 0 | 44 | 11 | 3 | 0 | 18 | 34 | 0 | 0
C[C@@H]1CNc2c(sc3ccc4nc(-c5ccc(O)cc5)ccc4c23)C(=O)N1 | 0 | 4 | 0 | 0 | 19 | 93.5 | 83 | 4 | 0 | 46 | 61 | 0 | 12 | 11 | 16 | 85 | 31 | 26 | 13 | 99
C[C@@H](Oc1cc(-n2cnc3ccc(-c4ccncc4)cc32)sc1C(N)=O)c1ccccc1Cl [GSK483724] | 40 | 20 | 0 | 0 | 92.2 | 8 | 25 | 0 | 0 | 29 | 0 | 41 | 4 | 0 | 21 | 10 | 10 | 11 | 15 | 0
Cn1cc(-c2cccc3c(N)c(C(N)=O)nnc23)cn1 | 5 | 2 | 7 | 0 | 15 | 57 | 29 | 12 | 0 | 0 | 7 | 29 | 14 | 30 | 95 | 0 | 8 | 22 | 14 | 0
COC(=O)Nc1nc2cc(Oc3ccc(NC(=O)Nc4cc(C(F)(F)F)ccc4Cl)cc3)ccc2[nH]1.Cl [GW697465] | 98.9 | 11 | 0 | 14 | 99.7 | 11 | 36 | 75 | 44 | 20 | 0 | 14 | 0 | 0 | 1 | 0 | 0 | 12 | 23 | 14
CN(c1ccccc1CNc1nc(Nc2ccc3c(c2)CC(=O)N3)ncc1C(F)(F)F)S(C)(=O)=O | 78 | 0 | 0 | 0 | 57 | 20 | 81 | 26 | 0 | 16 | 0 | 0 | 61 | 63 | 6 | 17 | 42 | 0 | 13 | 0
Cc1n[nH]c2cc(Nc3ccnc(Nc4cccc(CN5CCOCC5)c4)n3)ccc12 [GW682569] | 71 | 9 | 5 | 17 | 0 | 0 | 1 | 25 | 31 | 20 | 0 | 29 | 8 | 0 | 0 | 5 | 0 | 10 | 14 | 0
